According to the supplement of paper PMC10849652:
About 7,900 targets were measured; listed, in parts, are those with a hit and a random draw of the rest. About 0.6% of all pairs of compound and target were hits.

Experiments:
Assay in all cases: log2 fold change, soluble protein after heating vs DMSO (PISA); higher = thermal stabilisation; K562 cells, 10 uM, 30 min; active = over 0.2 and 3.5 SD of the protein, either way, in both replicates (recomputed)
erlotinib = compound: C#Cc1cccc(Nc2ncnc3cc(OCCOC)c(OCCOC)cc23)c1 [erlotinib]
How it was run: (§1)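 Soluble protein was defined as the supernatant after 21,000xg for 90 min. It came from K562 cells at 2×10^6 cells/mL given 10 μM compound for 30 min, heated in aliquots for 3 min across 48°C-58°C, pooled, and extracted in PBS with 0.5% NP-40 at 4°C, and was quantified by TMTpro 16plex LC-MS/MS with equalised channel sums. Thermal stability against control samples, from duplicates, is reported as log2 fold change.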

[1] = compound: C/C(=N\NC(=O)C1=CC(=CC=C1)S(=O)(=O)N2CCOCC2)/C3=C(C=CC(=C3)Cl)O
How it was run: as §1

[2] = compound: C1=CC(=C(C=C1Cl)C2=NC3=NC=CN=C3C(=N2)NC4=CC=NC=C4)F
How it was run: as §1

[3] = compound: C1=CC(=CC=C1C2=NC3=C(N2)C=C(C=C3)C(=O)N)OC4=CC=C(C=C4)Cl
How it was run: as §1

[4] = compound: C1=CC2=C(C=CC(=C2)/C=C\3/C(=O)NC(=NCC4=CC=CS4)S3)N=C1
How it was run: as §1

[5] = compound: C1=CC2=NC=CN=C2C=C1/C=C/3\C(=O)NC(=O)S3
How it was run: as §1

[6] = compound: C1=CC=C(C=C1)C2=NC(=C(N2)C3=CC=NC=C3)C4=CC(=C(C=C4)Cl)O
How it was run: as §1

[7] = compound: C1=CC=C2C(=C1)C3=NNC4=CC=CC(=C43)C2=O
How it was run: as §1

[8] = compound: C1CCN(C1)C(=O)NC2=CC=CC(=C2)NC3=NC=C(C(=N3)NCCC4=CN=CN4)Br
How it was run: as §1

[9] = compound: C1CN(CCC1(CC2=CC=C(C=C2)Cl)N)C3=NC=NC4=C3C=CN4
How it was run: as §1

IRAK-1-4 Inhibitor I = compound: C1COCCN1CCN2C3=CC=CC=C3N=C2NC(=O)C4=CC(=CC=C4)[N+](=O)[O-] [IRAK-1-4 Inhibitor I]
How it was run: as §1

ibrutinib = compound: C=CC(=O)N1CCC[C@@H](n2nc(-c3ccc(Oc4ccccc4)cc3)c3c(N)ncnc32)C1 [ibrutinib]
How it was run: as §1

[10] = compound: CC(=O)c1cnc2ccc(-c3cc(Cl)c(O)c(Cl)c3)nc2c1N[C@H]1CC[C@H](CN(C)C)CC1
How it was run: as §1

ralimetinib = compound: CC(C)(C)Cn1c(N)nc2ccc(-c3[nH]c(C(C)(C)C)nc3-c3ccc(F)cc3)nc21 [ralimetinib]
How it was run: as §1

[11] = compound: CC(C)(O)CC(=O)NCCn1ccc2ncnc(Nc3ccc(Oc4cccc(C(F)(F)F)c4)c(Cl)c3)c21
How it was run: as §1

[12] = compound: CC(C)C1=C2N=C(C=C(N2N=C1)NCC3=CC=CC=C3)NCCCCCCN
How it was run: as §1

[13] = compound: CC(C)C[C@@H](C=O)NC(=O)[C@H](CC(C)C)NC(=O)[C@H](CC(C)C)NC(=O)OCc1ccccc1
How it was run: as §1

pinometostat = compound: CC(C)N(C[C@H]1O[C@@H](n2cnc3c(N)ncnc32)[C@H](O)[C@@H]1O)[C@H]1C[C@@H](CCc2nc3cc(C(C)(C)C)ccc3[nH]2)C1 [pinometostat]
How it was run: as §1

[14] = compound: CC1=C(C(CC(=O)N1)C2=CC=C(C=C2)C(F)(F)F)C(=O)NC3=C(C=C4C(=C3)C=NN4)F
How it was run: as §1

[15] = compound: CC1=C(C2=C(C=C1)C(=O)C3=CC=CC=C3N2CCCN)C
How it was run: as §1

Measured: log2 fold change

ACSL4 (UniProt O60488)
Sequence of UniProt O60488 (O60488 whole entry, looked up): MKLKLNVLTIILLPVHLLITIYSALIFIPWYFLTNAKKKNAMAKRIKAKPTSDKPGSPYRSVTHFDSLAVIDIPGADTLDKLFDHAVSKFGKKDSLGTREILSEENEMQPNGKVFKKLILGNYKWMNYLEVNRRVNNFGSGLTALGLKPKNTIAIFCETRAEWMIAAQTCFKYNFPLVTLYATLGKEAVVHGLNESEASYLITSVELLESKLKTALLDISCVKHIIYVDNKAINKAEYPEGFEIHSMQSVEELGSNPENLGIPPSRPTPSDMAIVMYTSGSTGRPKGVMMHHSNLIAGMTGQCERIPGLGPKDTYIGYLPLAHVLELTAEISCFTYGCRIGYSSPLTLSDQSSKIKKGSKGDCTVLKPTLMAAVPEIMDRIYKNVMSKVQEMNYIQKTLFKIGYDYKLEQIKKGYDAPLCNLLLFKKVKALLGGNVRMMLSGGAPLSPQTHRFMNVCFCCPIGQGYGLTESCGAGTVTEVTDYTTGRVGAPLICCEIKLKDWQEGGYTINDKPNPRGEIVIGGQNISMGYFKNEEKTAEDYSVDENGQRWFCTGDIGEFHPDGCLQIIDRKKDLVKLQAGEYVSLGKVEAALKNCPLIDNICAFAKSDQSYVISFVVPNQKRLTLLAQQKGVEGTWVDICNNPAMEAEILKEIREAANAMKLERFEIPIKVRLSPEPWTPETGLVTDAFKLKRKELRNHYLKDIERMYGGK
active: [3] 0.727 | [7] 0.357 | [12] -0.443
inactive: erlotinib 0.16 | [1] 0.02 | [2] -0.021 | [4] 0.13 | [5] 0.024 | [6] 0.226 | [8] -0.058 | [9] -0.002 | IRAK-1-4 Inhibitor I -0.067 | ibrutinib 0.001 | [10] 0 | ralimetinib 0.049 | [11] -0.237 | [13] 0.038 | pinometostat 0.098 | [14] 0.019 | [15] 0

ANXA5 (UniProt P08758)
Sequence of UniProt P08758 (P08758 whole entry, looked up): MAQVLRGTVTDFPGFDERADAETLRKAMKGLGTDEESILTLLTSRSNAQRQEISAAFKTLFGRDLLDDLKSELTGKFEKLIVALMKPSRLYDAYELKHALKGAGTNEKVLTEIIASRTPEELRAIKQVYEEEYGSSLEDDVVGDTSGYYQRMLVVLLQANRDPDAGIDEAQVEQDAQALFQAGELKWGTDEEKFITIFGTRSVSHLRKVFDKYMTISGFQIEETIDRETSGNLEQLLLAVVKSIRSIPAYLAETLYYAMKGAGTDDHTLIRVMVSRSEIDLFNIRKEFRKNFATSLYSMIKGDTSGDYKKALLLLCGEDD
inactive: erlotinib -0.012 | [1] 0.1 | [2] 0.06 | [3] -0.039 | [4] 0.009 | [5] 0.002 | [6] 0.013 | [7] 0.038 | [8] 0.022 | [9] -0.012 | IRAK-1-4 Inhibitor I -0.013 | ibrutinib -0.05 | [10] -0.019 | ralimetinib -0.018 | [11] -0.006 | [12] -0.069 | [13] 0.017 | pinometostat -0.026 | [14] 0 | [15] 0.032

ATP6AP1 (UniProt Q15904)
inactive: erlotinib -0.009 | [1] -0.031 | [2] -0.036 | [3] 0.029 | [4] -0.08 | [5] -0.022 | [6] -0.128 | [7] -0.004 | [8] 0.01 | [9] -0.079 | IRAK-1-4 Inhibitor I -0.02 | ibrutinib 0 | [10] -0.035 | ralimetinib 0.01 | [11] 0.035 | [12] -0.091 | [13] 0.02 | pinometostat 0.101 | [14] 0.047 | [15] -0.024

ARMC8 (UniProt Q8IUR7)
Sequence of UniProt Q8IUR7 (Q8IUR7 whole entry, looked up): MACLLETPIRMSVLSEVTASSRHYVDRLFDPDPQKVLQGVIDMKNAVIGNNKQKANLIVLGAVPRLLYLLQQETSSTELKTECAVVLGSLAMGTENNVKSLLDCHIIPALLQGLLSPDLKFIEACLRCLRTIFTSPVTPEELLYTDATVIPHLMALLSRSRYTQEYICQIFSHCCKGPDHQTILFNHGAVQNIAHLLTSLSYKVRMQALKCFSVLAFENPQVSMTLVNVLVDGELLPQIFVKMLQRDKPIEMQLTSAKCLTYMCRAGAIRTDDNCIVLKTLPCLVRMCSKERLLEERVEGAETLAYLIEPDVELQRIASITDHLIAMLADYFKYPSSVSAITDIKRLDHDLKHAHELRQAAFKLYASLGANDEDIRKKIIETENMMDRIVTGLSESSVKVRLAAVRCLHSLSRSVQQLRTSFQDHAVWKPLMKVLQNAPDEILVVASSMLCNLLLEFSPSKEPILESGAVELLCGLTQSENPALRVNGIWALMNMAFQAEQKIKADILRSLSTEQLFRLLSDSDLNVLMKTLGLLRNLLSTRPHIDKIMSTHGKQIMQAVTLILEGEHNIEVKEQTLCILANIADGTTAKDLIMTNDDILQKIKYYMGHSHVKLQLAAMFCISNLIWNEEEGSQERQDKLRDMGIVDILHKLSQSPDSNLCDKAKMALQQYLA
inactive: erlotinib -0.079 | [1] -0.029 | [2] -0.029 | [3] 0.027 | [4] -0.047 | [5] 0.013 | [6] 0.051 | [7] -0.005 | [8] -0.002 | [9] -0.027 | IRAK-1-4 Inhibitor I -0.025 | ibrutinib -0.017 | [10] 0.036 | ralimetinib 0.084 | [11] -0.011 | [12] -0.01 | [13] -0.093 | pinometostat -0.021 | [14] -0.025 | [15] -0.07

ACADVL isoform 3 (UniProt P49748)
active: [3] 0.291
inactive: erlotinib 0.008 | [1] 0.015 | [2] 0.035 | [4] 0.023 | [5] 0.055 | [6] 0.027 | [7] 0.155 | [8] 0.025 | [9] 0.043 | IRAK-1-4 Inhibitor I 0.038 | ibrutinib -0.002 | [10] 0.005 | ralimetinib -0.015 | [11] -0.016 | [12] -0.013 | [13] -0.025 | pinometostat -0.067 | [14] -0.032 | [15] 0.002

BID isoform 2 (UniProt P55957)
inactive: erlotinib 0.026 | [1] 0.006 | [2] 0.014 | [3] 0.052 | [4] -0.04 | [5] 0.012 | [6] -0.03 | [7] 0.028 | [8] -0.05 | [9] 0.034 | IRAK-1-4 Inhibitor I 0.052 | ibrutinib 0.008 | [10] -0.039 | ralimetinib -0.038 | [11] -0.053 | [12] 0.105 | [13] 0.012 | pinometostat -0.018 | [14] -0.047 | [15] 0.074

AGAP3 isoform 4 (UniProt Q96P47)
Sequence of UniProt Q96P47 (Q96P47 whole entry, looked up): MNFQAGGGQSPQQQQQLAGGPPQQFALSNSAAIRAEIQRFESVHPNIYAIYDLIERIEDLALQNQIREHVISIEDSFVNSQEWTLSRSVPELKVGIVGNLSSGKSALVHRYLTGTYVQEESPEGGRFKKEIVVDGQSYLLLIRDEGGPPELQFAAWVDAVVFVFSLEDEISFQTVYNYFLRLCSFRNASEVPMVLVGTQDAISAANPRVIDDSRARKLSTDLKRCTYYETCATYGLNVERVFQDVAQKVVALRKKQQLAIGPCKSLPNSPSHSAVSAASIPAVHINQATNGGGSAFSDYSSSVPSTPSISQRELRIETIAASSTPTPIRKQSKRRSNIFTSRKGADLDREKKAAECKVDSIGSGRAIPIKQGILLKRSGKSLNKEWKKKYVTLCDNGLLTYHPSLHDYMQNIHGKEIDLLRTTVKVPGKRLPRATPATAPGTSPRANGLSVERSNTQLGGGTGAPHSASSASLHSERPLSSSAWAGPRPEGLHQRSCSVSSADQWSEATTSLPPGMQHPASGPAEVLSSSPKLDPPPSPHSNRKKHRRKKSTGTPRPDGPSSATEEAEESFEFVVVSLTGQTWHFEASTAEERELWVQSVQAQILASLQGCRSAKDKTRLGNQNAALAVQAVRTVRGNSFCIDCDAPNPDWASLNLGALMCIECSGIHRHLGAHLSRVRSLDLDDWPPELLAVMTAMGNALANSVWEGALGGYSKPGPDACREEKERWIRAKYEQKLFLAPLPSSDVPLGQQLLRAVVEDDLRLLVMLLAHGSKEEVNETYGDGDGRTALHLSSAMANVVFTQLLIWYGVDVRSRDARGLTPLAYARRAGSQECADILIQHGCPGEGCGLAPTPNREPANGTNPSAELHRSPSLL
inactive: erlotinib 0.11 | [1] 0 | [2] -0.078 | [3] -0.062 | [4] 0.017 | [5] 0.183 | [6] -0.024 | [7] -0.082 | [8] -0.075 | [9] 0.127 | IRAK-1-4 Inhibitor I -0.024 | ibrutinib -0.018 | [10] -0.223 | ralimetinib 0.25 | [11] 0.009 | [12] -0.182 | [13] -0.044 | pinometostat 0.245 | [14] -0.107 | [15] -0.043

ACSL1 (UniProt P33121)
active: [12] -0.243
inactive: erlotinib -0.015 | [1] 0.067 | [2] 0.017 | [3] 0.03 | [4] 0.005 | [5] 0.018 | [6] 0.057 | [7] 0.016 | [8] -0.021 | [9] 0.002 | IRAK-1-4 Inhibitor I -0.004 | ibrutinib 0.017 | [10] -0.037 | ralimetinib -0.018 | [11] 0.01 | [13] -0.057 | pinometostat 0.008 | [14] 0.058 | [15] 0.03

ATAD3A isoform 2 (UniProt Q9NVI7)
Sequence of UniProt Q9NVI7 (Q9NVI7 whole entry, looked up): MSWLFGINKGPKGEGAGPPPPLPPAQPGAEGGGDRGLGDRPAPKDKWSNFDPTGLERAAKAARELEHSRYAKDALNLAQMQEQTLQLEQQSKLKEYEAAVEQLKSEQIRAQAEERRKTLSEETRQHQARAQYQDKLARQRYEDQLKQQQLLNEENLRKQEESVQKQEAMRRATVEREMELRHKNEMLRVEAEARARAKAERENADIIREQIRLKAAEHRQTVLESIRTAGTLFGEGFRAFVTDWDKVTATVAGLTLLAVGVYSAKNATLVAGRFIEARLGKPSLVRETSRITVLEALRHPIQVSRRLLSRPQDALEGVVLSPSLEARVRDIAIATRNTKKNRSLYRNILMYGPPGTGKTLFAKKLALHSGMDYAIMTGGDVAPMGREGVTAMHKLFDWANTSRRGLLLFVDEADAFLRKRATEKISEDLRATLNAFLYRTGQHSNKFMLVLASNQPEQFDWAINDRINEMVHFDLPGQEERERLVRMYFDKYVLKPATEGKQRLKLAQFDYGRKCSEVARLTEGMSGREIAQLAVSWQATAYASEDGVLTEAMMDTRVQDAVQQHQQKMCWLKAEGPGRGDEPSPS
inactive: erlotinib -0.036 | [1] 0.02 | [2] -0.045 | [3] 0.006 | [4] -0.038 | [5] -0.013 | [6] -0.04 | [7] 0.017 | [8] 0.037 | [9] -0.101 | IRAK-1-4 Inhibitor I -0.005 | ibrutinib 0.08 | [10] -0.075 | ralimetinib 0.009 | [11] -0.023 | [13] 0.075 | pinometostat 0.082 | [14] 0 | [15] 0.096
active: [12] -0.468

AGPS (UniProt O00116)
Sequence of UniProt O00116 (O00116 whole entry, looked up): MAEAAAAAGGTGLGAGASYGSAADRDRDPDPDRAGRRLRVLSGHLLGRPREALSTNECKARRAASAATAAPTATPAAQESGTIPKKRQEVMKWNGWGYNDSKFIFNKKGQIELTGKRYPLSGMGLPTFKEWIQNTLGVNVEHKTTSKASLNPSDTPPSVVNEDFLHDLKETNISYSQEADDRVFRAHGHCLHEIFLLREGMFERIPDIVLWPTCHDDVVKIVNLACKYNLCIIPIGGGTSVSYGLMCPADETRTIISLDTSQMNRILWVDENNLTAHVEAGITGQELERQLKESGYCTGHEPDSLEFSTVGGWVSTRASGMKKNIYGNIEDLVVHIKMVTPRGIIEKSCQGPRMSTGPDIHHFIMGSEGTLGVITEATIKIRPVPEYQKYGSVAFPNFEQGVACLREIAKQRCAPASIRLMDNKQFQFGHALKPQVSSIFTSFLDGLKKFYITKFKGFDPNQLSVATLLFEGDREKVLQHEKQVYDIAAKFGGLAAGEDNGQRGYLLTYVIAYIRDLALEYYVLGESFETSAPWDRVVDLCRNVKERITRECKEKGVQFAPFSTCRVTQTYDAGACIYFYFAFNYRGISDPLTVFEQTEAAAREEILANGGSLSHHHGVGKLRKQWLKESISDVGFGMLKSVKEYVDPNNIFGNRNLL
active: [3] 0.256
inactive: erlotinib 0.046 | [1] 0.055 | [2] 0.092 | [4] 0.055 | [5] 0.031 | [6] 0.175 | [7] 0.043 | [8] -0.01 | [9] 0.077 | IRAK-1-4 Inhibitor I 0.025 | ibrutinib -0.005 | [10] -0.028 | ralimetinib 0.007 | [11] -0.008 | [12] -0.123 | [13] -0.025 | pinometostat -0.041 | [14] -0.025 | [15] 0.031

BRIP1 (UniProt Q9BX63)
Sequence of UniProt Q9BX63 (Q9BX63 whole entry, looked up): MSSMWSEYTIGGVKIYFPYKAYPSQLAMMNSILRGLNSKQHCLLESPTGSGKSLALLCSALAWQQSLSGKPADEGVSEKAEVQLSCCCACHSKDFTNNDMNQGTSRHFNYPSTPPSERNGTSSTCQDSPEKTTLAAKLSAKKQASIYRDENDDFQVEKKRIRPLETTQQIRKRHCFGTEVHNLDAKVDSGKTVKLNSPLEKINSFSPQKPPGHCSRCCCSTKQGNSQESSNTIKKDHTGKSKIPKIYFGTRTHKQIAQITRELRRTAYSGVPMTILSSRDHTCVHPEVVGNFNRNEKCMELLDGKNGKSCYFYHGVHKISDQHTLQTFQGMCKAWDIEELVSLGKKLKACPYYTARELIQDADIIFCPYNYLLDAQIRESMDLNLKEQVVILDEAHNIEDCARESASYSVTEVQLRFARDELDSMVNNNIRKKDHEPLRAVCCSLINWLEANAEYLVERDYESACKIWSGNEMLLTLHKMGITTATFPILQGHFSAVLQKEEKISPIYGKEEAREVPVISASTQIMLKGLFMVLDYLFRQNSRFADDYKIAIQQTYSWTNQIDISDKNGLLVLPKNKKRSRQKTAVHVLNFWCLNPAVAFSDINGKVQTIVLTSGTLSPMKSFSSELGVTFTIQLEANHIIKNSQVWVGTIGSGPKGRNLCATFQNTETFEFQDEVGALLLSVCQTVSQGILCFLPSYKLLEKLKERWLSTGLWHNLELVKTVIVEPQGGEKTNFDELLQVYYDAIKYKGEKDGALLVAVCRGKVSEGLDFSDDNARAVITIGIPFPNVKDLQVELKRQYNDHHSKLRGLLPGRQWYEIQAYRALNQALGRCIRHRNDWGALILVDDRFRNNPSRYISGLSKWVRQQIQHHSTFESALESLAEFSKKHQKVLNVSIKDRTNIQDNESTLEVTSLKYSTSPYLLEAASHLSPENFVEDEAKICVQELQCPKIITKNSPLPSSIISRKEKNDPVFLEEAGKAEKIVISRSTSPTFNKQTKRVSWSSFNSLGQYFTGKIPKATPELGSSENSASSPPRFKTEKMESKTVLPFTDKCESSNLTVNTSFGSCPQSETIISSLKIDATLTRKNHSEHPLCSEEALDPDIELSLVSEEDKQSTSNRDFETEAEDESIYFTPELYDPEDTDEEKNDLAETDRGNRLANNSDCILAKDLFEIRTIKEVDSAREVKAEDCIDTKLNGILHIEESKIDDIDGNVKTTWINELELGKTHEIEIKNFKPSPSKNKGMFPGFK
active: [15] 0.333
inactive: erlotinib -0.009 | [1] 0.076 | [2] -0.153 | [3] 0.018 | [4] 0.075 | [5] -0.082 | [6] -0.048 | [7] 0.023 | [8] -0.064 | [9] -0.045 | IRAK-1-4 Inhibitor I 0.017 | ibrutinib 0.12 | [10] -0.073 | ralimetinib 0.006 | [11] 0.039 | [12] -0.036 | [13] -0.064 | pinometostat 0.084 | [14] -0.01

ATIC (UniProt P31939)
inactive: erlotinib 0.031 | [1] 0.033 | [2] 0.062 | [3] 0.006 | [4] 0.005 | [5] -0.067 | [6] 0.094 | [7] 0.016 | [8] -0.031 | [9] 0.035 | IRAK-1-4 Inhibitor I 0.018 | ibrutinib 0.013 | [10] -0.015 | ralimetinib -0.007 | [11] 0 | [12] 0.079 | [13] -0.044 | pinometostat -0.04 | [14] -0.023 | [15] 0.064
